Screening data deposited in PubChem by National Center for Advancing Translational Sciences (NCATS).
TGFb SMAD3 inh: inhibitors of TGF-b signaling; 410,000 compounds, 1.2% hits; HepG2 CAGA-GFP TGF-b/SMAD3 reporter, GFP fluorescence, 18 h; TGF-beta stimulated, 500 pg/mL final; Potency, µM (series often up to 46.1 µM), inactives show at the highest dose activity, negative = inhibition, most hits filed as inhibitors; AID 588855; note: potency is the fitted concentration of half-maximal effect; % is set by controls: 0 for no effect and ±100 for the full control effect; nearly all actives have a fitted effect of over 65% in size
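Inhibition of TGF-beta-driven CAGA-GFP reporter expression in HEPG2 cells is measured by cellular GFP fluorescence after 18 h stimulation with 500 pg/mL recombinant TGF-beta in 1% FBS medium at 37 degrees C.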
S2 tox: viability counter-screen for ATXN expression inhibitors; S2 cells (HEK-293 line with an ATXN2-luciferase reporter) viability, CellTiter-Fluor protease fluorescence, 24 h; Potency, µM (doses to about 56.7 µM), actives largely listed as cytotoxic; 400,000 compounds, 0.49% hits; note: potency is the fitted concentration of half-maximal effect; nearly all actives have a fitted effect of over 40% in size
ATXN2 expr inh: reduces ATXN2 reporter expression in HEK-293 cells; HEK-293 ATXN2-luciferase reporter, luminescence, 24 h; Potency, µM (series often up to 57 µM), without a hit: at the top dose activity change, negative = inhibition, most hits filed as inhibitors; 360,000 compounds, 0.72% hits; AID 1745845; note: potency is the fitted concentration of half-maximal effect; % is set by controls: 0 for no effect and ±100 for the full control effect; nearly all actives have a fitted effect of over 55% in size
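ATXN2-luciferase reporter cells (luciferase flanked by upstream and downstream ATXN2 gene portions) were treated 24 h at 37 °C with compounds at up to 57 uM. SteadyGlo luminescence gave expression; GF-AFC fluorescence gave viability.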
HepG2 tox: kills HepG2 cells in TGF-b inhibitor counter-screen; Potency, µM (titrated, usually from 46.1 µM), inactives show at the highest dose activity change, negative = cytotoxicity, actives largely listed as cytotoxic; 410,000 compounds, 0.76% hits; HepG2 CAGA-GFP viability, ATP luminescence, 18 h; note: potency is the fitted concentration of half-maximal effect
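CellTiter-Glo luminescence gave cytotoxicity after 18 hours at 37 degrees C. The cells were HepG2 CAGA-GFP in 1% FBS DMEM, stimulated with 500 pg/mL TGF-beta after compound addition. %Activity was normalised to no-cell wells (complete cell-killing) and DMSO (no toxicity), and curves were fitted and classified.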
D3 ag: activates the human D3 dopamine receptor. P35462. D3R DiscoveRx beta-arrestin cells, luminescence, 90 min. max activation, %. 410,000 compounds, 0.58% hits; in the data active = max activation above about 30%; note: 0% is about no effect
Target sequence (P35462 whole entry, looked up): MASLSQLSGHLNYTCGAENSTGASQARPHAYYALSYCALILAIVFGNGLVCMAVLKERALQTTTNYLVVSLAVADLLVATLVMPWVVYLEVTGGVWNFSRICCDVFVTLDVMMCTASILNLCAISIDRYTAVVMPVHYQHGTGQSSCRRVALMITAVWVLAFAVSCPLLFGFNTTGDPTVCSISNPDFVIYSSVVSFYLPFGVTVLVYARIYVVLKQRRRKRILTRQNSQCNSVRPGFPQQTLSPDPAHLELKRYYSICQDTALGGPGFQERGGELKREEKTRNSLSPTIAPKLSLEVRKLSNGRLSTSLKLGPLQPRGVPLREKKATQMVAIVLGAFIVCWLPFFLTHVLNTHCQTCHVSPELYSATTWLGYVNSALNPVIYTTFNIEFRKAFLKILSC
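Agonist mode: compounds and dopamine controls were applied to plated cells for 90 min at 37 degrees C after an overnight attachment at 1500 cells/well. Luminescent read-out followed 30 - 60 minutes at room temperature with DiscoveRx detection reagent.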
D3 antag: D3 dopamine receptor (human) antagonism; D3R cells, DiscoveRx beta-arrestin luminescence, antagonist mode; active compounds read low; max response, negative = inhibition, %; P35462; 360,000 compounds, 2.5% hits; in the data active = max response below about -50%; inconclusive = no clear call, values can overlap the other calls; note: % is set by controls: 0 for no effect and ±100 for the full control effect
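Cells plated overnight at 1500 cells/well, then exposed to library compounds with dopamine controls for 90 minutes at 37 degrees C. DiscoveRx reagent added for 30–60 minutes at room temperature; luminescence read, quantitative HTS format.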
The depositor's hits bear a star; i = inactive; u = inconclusive; x = no result shown; [ ] = dose if it differs, or a comment. An excerpt weighted towards active compounds, which were near 4.7% of everything screened. Unless noted, calls come from the whole dose curve; as a rule, active = well fitted curve in the direction sought with a large enough effect; inconclusive = small, poorly fitted or top-dose-only effect, or another doubt; inactive = no such curve, though single readings can be large; an effect the other way counts as inactive or inconclusive.

SMILES	TGFb SMAD3 inh	S2 tox	ATXN2 expr inh	HepG2 tox	D3 ag	D3 antag
Cc1nn(-c2ccccc2)c2[nH]c(=O)c(CNCc3ccc4c(c3)OCO4)cc12	2%	i	-1%	-33%	3	-65*
COCCCn1c(SCc2cccc(C(F)(F)F)c2)nc2cc(OC)c(OC)cc2c1=N	11%	x	x	-9%	-7	41
C=C1CCN(C(Cc2ccccc2)C(=O)NCc2ccc(Cl)cc2)S(=O)(=O)c2ccccc21 (configuration not stated)	-12%	x	x	-2%	x	x
C#CCOc1ccc(-c2nnc(Nc3ccc(NC(C)=O)cc3)c3ccccc23)cc1	-15%	u	-18%	-25%	9	x
Cc1cc(-c2ncc(CC(=O)Nc3ccc(-c4cnccn4)cn3)cc2C)ccn1	x	x	-18%	x	x	x
CC12CCC3C(CCC4CC(O)CCC43C)C1CC(O)C2 (configuration not stated)	12%	i	-9%	1%	31*	82
O=c1c2ccccc2sn1-c1ccccc1F	u	20µM*	u	-87%	-14	u
N#CC(C#N)=C1C=CC=CN1/C(=C\c1ccco1)C(=O)c1ccc(Cl)cc1	u	u	u	-12%	-6	-108*
CCC(=O)NC1CC2CCCC(C1)N2Cc1ccc(C)cc1 (configuration not stated)	49%	i	x	15%	-20	-108*
Cc1c(C(=O)NCC2CC2)sc2ncnc(NCCN3CCCCC3)c12	x	i	x	x	x	x
Cc1cnc(-n2ncc(C(=O)N(C)Cc3cccc4ncccc34)c2C(C)C)nc1-c1ccc(F)cc1	x	i	x	x	x	x
CCOC(=O)N1CCC(N2CCN(c3ccccc3)CC2)CC1	2%	i	6%	0%	35*	8
CC(C)(C)n1ncc2c(=O)n(Cc3c(F)cc(Cl)cc3F)cnc21	-15%	x	x	-18%	x	x
Clc1nc(NCc2cccs2)c2[nH]cnc2n1	17%	x	x	1%	x	x
CC(=O)c1sc(NC(=O)C2(F)C(F)(F)C(F)(F)C(F)(F)C(F)(F)C2(F)F)nc1C	2.8µM*	u	6.3µM*	-46%	-11	u
CC(C)C(NS(C)(=O)=O)c1nnc2n1CCN(Cc1ccc3cccnc3c1)CC2 (configuration not stated)	x	i	x	x	x	x
CCCc1nn2c(=O)cc(COC(=O)c3cccs3)nc2s1	-8%	i	27%	-6%	-8	x
C/C(=N\NC(=O)CCCNc1ccc(C)cc1)c1ccccn1	5%	i	28µM*	2%	-4	-2
COc1ccc(C(=O)N2CCCC(C)(C(=O)NS(=O)(=O)C3CC3)C2)cc1 (configuration not stated)	2%	i	0%	3%	-13	-53*
O=C(NCc1ccc(Cl)cc1)c1ccc(-c2ccccc2C(F)(F)F)o1	16µM*	i	-17%	-59%	-26	u
O=C(CSc1cccc2cccnc12)Nc1ccc(S(=O)(=O)N2CCOCC2)cc1	u	11µM*	13µM*	-175%	1	-13
COc1ccccc1NC(=S)NCCC(c1ccccc1)c1ccccc1	13µM*	i	x	-14%	-3	-3
O=C(CCCN1C(=O)/C(=C/c2cccc(Br)c2)SC1=S)Nc1cccnc1	u	u	u	-3%	8	-14
OC(COCc1ccc(Cl)cc1)CN1CCN(c2ccccn2)CC1 (configuration not stated)	24%	i	-2%	-5%	59*	0
Oc1ccc(-c2c(-c3ccsc3)sc3ccccc23)cc1	11µM*	u	u	-43%	36*	39
SMILES	TGFb SMAD3 inh	S2 tox	ATXN2 expr inh	HepG2 tox	D3 ag	D3 antag
Cc1ccc(-n2ncc(C(=O)NCCN3CCC(Cc4ccccc4)CC3)c2C2CCN(C(=O)OC(C)(C)C)CC2)cc1	u	x	x	13µM*	-21	x
O=C(O)CCn1c2c(c3ccccc31)C[C@H](NS(=O)(=O)c1ccc(F)cc1)CC2	x	i	6%	x	-9	x
Cc1onc(-c2ccccc2)c1C(=O)NC(=S)Nc1sc2c(c1C#N)CCC(C)C2 (configuration not stated)	3%	i	14%	-2%	35*	3
CCCC[C@H]1COCCS(=O)(=O)N1Cc1ccc(C)cc1	-26%	i	-18%	-29%	-10	-22
Oc1c(C(Nc2ccccn2)c2cccnc2)cc(Cl)c2cccnc12 (configuration not stated)	0%	i	22µM*	-16%	-5	-121*
COc1ccc(N2CCN(C(=O)CN3C(=O)NC4(CCCc5ccccc54)C3=O)CC2)cc1 (configuration not stated)	7%	i	-34%	-3%	-10	-74*
CCCS(=O)(=O)c1nc(S(=O)(=O)c2ccc(C)cc2)c(NCC(C)C)s1	-1%	i	-9%	13%	-23	x
CNC(=O)c1ccc(CN(C)C(=O)/C=C/c2ccc(S(=O)(=O)N3CCCCCC3)cc2)cc1	-25%	i	x	7.1µM*	-2	-5
COc1ccccc1OCCCCN1CCN(c2ccccc2OC)CC1	-18%	i	-11%	-40%	3	-81*
N#Cc1ccccc1CSc1nnc(-c2ccc(Br)cc2)o1	25%	i	91%	3%	8	x
Cc1ccc2cc(CNC(C)c3cccc4ccccc34)c(N3CCC(O)CC3)nc2c1 (configuration not stated)	x	i	x	x	x	x
O=C1Nc2c(ccc(Cl)c2Cl)C(=O)C1(F)c1ccccc1 (configuration not stated)	-2%	i	-5%	-21%	12	-15
COc1ccccc1OCC(O)Cn1c(=N)n(Cc2ccccc2)c2ccccc21 (configuration not stated)	-15%	u	u	-68%	-4	-16
O=C(C[n+]1cccc(I)c1)c1ccc(F)cc1	17%	x	x	-5%	x	x
CCOCCOC(=O)c1[nH]c2c(c1C)C(=O)CC(c1ccccc1)C2 (configuration not stated)	u	u	-14%	-23%	-7	-23
CNS(=O)(=O)c1cccc(C(=O)NCC(c2cccs2)N(C)C)c1 (configuration not stated)	1%	i	14%	1%	-7	-72*
Cn1cc(C[C@@H](N)C(=O)O)c2ccccc21	x	x	-4%[25.6 µM]	x	x	x
Cc1ccc(CN2CC(N3CCN(CCO)CC3)CS2(=O)=O)cc1 (configuration not stated)	1%	i	0%	3%	-4	-61*
